Screening results from PubChem.
Compounds with a hit are over-represented: about 1.3% of the library has one in this group of screens.
CRFBP-R2 agonist: CRF-BP/CRF-R2 complex agonism; HEK293 CRF-R2/CRF-BP, calcium dye fluorescence (FLIPR); percent of saturating CRF peptide response; activation, % at 13.2 µM; actives 0.46% (n = 350,000); AID 588473;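 active means activation of at least 50%, plus an integration ratio under a set limit after plate pattern correction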;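 further: plate controls were neutral control wells without compound for no effect and CRF at EC100 for full effect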
RTF Ca sens inh: cardiac RTF calcium desensitization; IANBD-labeled cardiac RTF, Ca2+ fluorescence; inhibition, % at 7.15 µM; actives 0.12% (n = 340,000);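 active means inhibition above the mean inhibition of all tested compounds plus 3 SD, cut at about 17% in these data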;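 further: assay run at fixed EC70 calcium of 1.6 mM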
Keap1-Nrf2 PPI: disrupts human Keap1 binding to Nrf2 peptide. Q14145. Keap1 Kelch-Nrf2 peptide fluorescence polarization, 1536-well. inhibition, % at 9.4 µM. actives 0.15% (n = 340,000). AID 504523; in the data active means inhibition above about 12%;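 further: human Keap1 Kelch domain with fluorescein labeled Nrf2 9mer peptide probe; 0% = neutral control wells and 100% = peptide positive control; higher means more block of Keap1 binding to Nrf2 peptide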
Target sequence (Q14145 whole entry, looked up, the tested form may be a part): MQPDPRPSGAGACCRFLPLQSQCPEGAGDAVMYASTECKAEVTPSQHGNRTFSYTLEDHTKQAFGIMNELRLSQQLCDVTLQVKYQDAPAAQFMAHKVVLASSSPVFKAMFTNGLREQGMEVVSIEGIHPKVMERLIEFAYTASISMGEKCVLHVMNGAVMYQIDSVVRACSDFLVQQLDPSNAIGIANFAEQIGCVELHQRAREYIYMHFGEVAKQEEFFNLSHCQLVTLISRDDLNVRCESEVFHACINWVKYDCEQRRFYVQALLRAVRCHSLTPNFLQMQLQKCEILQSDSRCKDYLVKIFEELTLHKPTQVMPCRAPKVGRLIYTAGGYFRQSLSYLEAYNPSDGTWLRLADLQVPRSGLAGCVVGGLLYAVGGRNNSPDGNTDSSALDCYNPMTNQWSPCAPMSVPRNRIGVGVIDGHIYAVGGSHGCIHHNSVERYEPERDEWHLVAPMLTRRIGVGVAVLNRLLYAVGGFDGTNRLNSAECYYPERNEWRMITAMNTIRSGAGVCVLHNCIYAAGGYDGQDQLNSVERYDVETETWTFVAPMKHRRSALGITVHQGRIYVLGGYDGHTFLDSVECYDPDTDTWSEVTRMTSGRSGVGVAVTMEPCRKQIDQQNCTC
CRFR2-BP antag: CRF-BP/CRF-R2 complex antagonism; HEK293 CRF-R2/CRF-BP, CRF-induced calcium fluorescence; inhibition, % at 11.8 µM; actives 0.59% (n = 350,000); AID 588475;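 active means inhibition of the ligand-induced calcium signal above about 50% at the single tested concentration, limit read from the data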
RTF Ca sens act: cardiac RTF calcium sensitization; P19429+P45379; IANBD-labeled TnC RTF fluorescence at EC20 calcium; 0% EC20 calcium, 100% full calcium; activation, % at 7.2 µM; actives 0.24% (n = 340,000);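 active means activation above the mean over all tested compounds plus 3 SD, cut at about 30% in these data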;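 further: rise in fluorescence read as greater calcium sensitivity of cardiac thin filaments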
LANA DNA inh: inhibitors of KSHV LANA C-terminal domain DNA binding; MBP-C-LANA/FAM-LBS DNA binding, fluorescence polarization; inhibition, % at 9 µM; actives 0.078% (n = 340,000);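 active means highest replicate inhibition at or above 60% at 9 µM, even if other replicates fall short; inactive means all replicates below 60% inhibition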;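 further: 0% = neutral control wells and 100% = 4 µM acridine orange control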
* = called active by the depositor; · = not tested or not shown; + = active, no number.

SMILES	CRFBP-R2 agonist	RTF Ca sens inh	Keap1-Nrf2 PPI	CRFR2-BP antag	RTF Ca sens act	LANA DNA inh
S=C(Nc1ccc2c(c1)OCO2)Nc1ccccc1Cl	0.7	0.5	-1.5	76.4*	1.9	0.8
COc1cc(NS(=O)(=O)c2ccc(NC(=O)COc3ccc(C)cc3C)cc2)nc(OC)n1	2.6	4.9	-2.7	35.6	1.2	-0.4
CCOC(=O)C1CCCN(C(=S)NC2CCCCC2)C1 (centres undefined)	0.8	1.2	-0.3	0.3	-1.4	-0.1
Cc1c(Cl)cccc1N1C(=O)c2ccccc2C1=O	-1.0	-4.0	2.4	50.7*	3.5	0.6
O=C(O)c1ccc(-n2cccc2/C=C2/NC(=O)N(c3cccc(Cl)c3)C2=O)cc1	-2.3	-1.5	-1.5	-6.7	-5.2	52.1
CN(C)c1ccc(C=C2SC(=S)N(Cc3ccco3)C2=O)cc1	169.0*	·	·	-128.9	·	·
CC(C)C(NC(=O)c1ccco1)C(=O)NC1CCCCCC1 (centres undefined)	-0.4	-8.0	-7.3	105.3*	2.8	-0.3
Cc1ccc(N=C2CSC(=O)N2)cc1	-1.0	-2.9	-3.1	-18.8	2.3	-0.3
Cc1ccc2nc(/C(C#N)=C\c3cc(C)n(-c4cccc([N+](=O)[O-])c4)c3C)[nH]c2c1	-2.3	1.3	-5.4	-4.5	1.4	-0.4
O=C(O)CCCCCN1C(=O)C(=O)/C(=C(/O)c2ccccc2)C1c1ccccc1 (centres undefined)	-4.3	-4.3	-2.1	45.6	0.8	-0.7
O=C1CC(N2CCOCC2)C(=O)N1c1ccccc1Cl (centres undefined)	0.3	1.7	-1.8	-3.8	4.0	1.1
Cn1c(=O)oc2cc(S(=O)(=O)NCCC(=O)NCc3ccc(F)cc3)ccc21	2.3	-14.3	-2.1	99.3*	-8.7	0.6
Cc1nn(S(=O)(=O)c2ccccc2)c(C)c1Sc1ccc([N+](=O)[O-])cc1	0.4	-0.2	-1.4	-6.4	5.7	-0.1
COc1ccc(N=C(N)SCc2ccccn2)cc1	61.9*	-20.9	-7.6	-25.8	-6.2	-3.0
CCCCn1c(N)c(N(CC(C)C)C(=O)Cc2ccc(S(=O)(=O)N3CCOCC3)s2)c(=O)[nH]c1=O	54.3*	-37.0	-38.9	-53.2	24.5	22.9
O=C(N/N=C/c1ccccn1)c1cccs1	0.1	3.3	0.5	62.0*	-0.4	-1.4
Cc1nnc(SCC(=O)N2CCN(S(=O)(=O)c3ccccc3)CC2)[nH]c1=O	-1.6	0.7	-2.2	11.8	6.4	-3.0
CCOC(=O)c1n[nH]c(=O)c2ccccc12	-2.1	·	2.3	-2.8	·	0.6
CC(=O)c1ccc(C(=O)N2CCCC(Nc3ccc(C(C)C)cc3)C2)s1 (centres undefined)	2.4	-4.0	-9.6	1.1	-2.7	-0.2
Cc1ccc(S(=O)(=O)/N=C2\C=C(Nc3cccc(C(=O)O)c3)C(=O)c3ccccc32)cc1	-2.7	3.6	-7.2	37.7	5.6	6.9
Cc1cccc(-n2c(C)cc(/C=C3\C(=N)N4N=C(CC(C)C)SC4=NC3=O)c2C)c1	70.9*	3.0	0.1	-59.2	2.5	1.7
COc1cc(OC)c(NC(=O)c2cc3ccccc3cc2O)cc1Cl	5.4	2.7	-0.7	-12.1	31.6*	2.6
COc1cc(-c2nc(C(=O)NC3CCCCC3)cc3c2[nH]c2ccccc23)cc(OC)c1OC	-1.3	-4.5	-9.1	-16.2	3.8	-0.5
CC(=O)Nc1ccc(NC2=C(Cl)C(=O)c3ccccc3C2=O)cc1	-2.8	·	·	+	·	·
O=c1ccc(N=Nc2ccccc2)ccc1O	-1.6	3.9	5.1	-0.2	1.0	6.0
SMILES	CRFBP-R2 agonist	RTF Ca sens inh	Keap1-Nrf2 PPI	CRFR2-BP antag	RTF Ca sens act	LANA DNA inh
CC1CCN(c2ccc3c(c2)S(=O)(=O)c2cccc(C(=O)NCc4cccc(F)c4)c2C3=O)CC1	91.8*	-98.5	2.4	-29.0	164.4*	3.0
COc1ccc(C2(C)NC(=O)N(CC(=O)c3cc(C)n(C4CC4)c3C)C2=O)cc1 (centres undefined)	99.6*	0.8	-2.6	-52.4	-2.2	1.9
CCn1c(C)c(C(C)=O)c(N2CCN(c3ccccc3)CC2)nc1=S	60.0*	-21.0	-6.8	-19.2	10.1	1.8
CCOc1ccccc1NC(=O)C1CCCN1S(=O)(=O)c1ccccc1C(F)(F)F (centres undefined)	-0.5	-4.5	-3.0	82.0*	-3.4	-2.0
COc1ccccc1N1CCN(C(=O)c2sc3nc(-c4ccccc4)cn3c2C)CC1	1.5	-20.7	0.4	-16.0	4.9	1.3
O=c1ccc2[n+]([O-])c3ccc(O)cc3oc-2c1	7.7	-7.1	101.3*	8.7	-0.9	50.1
COc1ccc(/C=C2\Oc3cc(OC(=O)N4CCOCC4)ccc3C2=O)c(OC)c1	25.9	-51.1	0.6	-7.8	36.9*	2.8
CCCCCCCCCOC(=O)C[n+]1csc(CCO)c1C	0.2	-2.7	-1.8	111.1*	-2.9	-0.4
O=C(NCc1ccc2c(c1)OCO2)c1ccc2c(c1)OCO2	-2.0	-6.4	0.7	-0.1	0.7	1.7
CC(OC(=O)c1cc2ccccc2cc1O)C(=O)Nc1ccc(S(N)(=O)=O)cc1 (centres undefined)	1.4	-7.6	1.7	-24.3	4.8	0.1
CN(CCc1ccccc1)C(=O)c1ccc(NC(=O)Cc2ccc(NC(=O)C3CCN(S(=O)(=O)c4cccc([N+](=O)[O-])c4)CC3)cc2)cc1	6.3	-0.5	0.2	3.9	-5.9	-3.0
Cc1cc(NC(=O)C(C)C)ncc1NC(=O)CCc1ccccc1	141.0*	-12.6	0.4	-126.0	2.5	1.1
CC(C)(C)c1ccc(N/N=C(\C#N)S(=O)(=O)C(C)(C)C)cc1	28.4	-8.2	-1.9	12.1	-0.3	0.1
C=CCOc1c(CNc2cccc(C(=O)O)c2)cccc1OCC	-1.1	-4.7	0.7	64.0*	0.9	0.6
CCCc1nc2sc3ccccc3c(=O)c2c(=O)n1Cc1ccc(OC)cc1	-0.6	·	·	-5.9	·	·
CCOC(=O)c1c(C)oc2ccc(NS(=O)(=O)c3cccs3)cc12	1.1	-2.5	-8.7	-23.1	-1.5	0.2
CCCCCC(=O)Nc1cc(S(=O)(=O)O)cc2cc(S(=O)(=O)O)cc(O)c12	-1.0	67.3*	-0.2	-0.7	-49.4	113.8*
